The subject of this assay is MBM. Nature of the assay: selectivity across cysteine-reactive proteome – gel-based competitive ABPP, fluorescence, MBM, Neuro-2A, selectivity assay for PME-1 inhibitor project, late-stage follow-up (AID 602468). Particulars: MBM or Neuro-2A, in vitro, at 10 µM, stronger effect = lower value.

A number with no mark means an inactive call. No rule for the calls is given here.

In the case of `CC[C@@]1(c2ccc(C)cc2)C(=O)N(C(=O)OC(C)C)N1C(=O)OC(C)C`, the number of anti-targets inhibited was 0.

These data come from PubChem BioAssay AID602468 (The Scripps Research Institute Molecular Screening Center, 2012).
